The values below come from PubChem BioAssay (NCI).

Molecules are shown by their SMILES. Compounds without any hit were thinned out: in the full panel of roughly 83,000, 20% have a hit.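 Testing used 96-well plates and a 48-hour single-concentration exposure. Example: -40 means 40% of the starting cells died.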 Values without a mark were called inactive. The source made the active and inactive calls. The calls were made as follows: active = growth percent below 10; inactive = the rest.

Common to all, as to test: NCI-60 one-dose screen, 48 h (100 = growth as untreated, 0 = no growth, -100 = all killed)
Holding throughout (details): 10 µM unless noted

The test system of experiment [1] is RPMI-8226 leukemia.
For experiment [2], the system named is OVCAR-8 ovarian.
The subject of experiment [3] is OVCAR-5 ovarian.
Experiment [4] relates to OVCAR-4 ovarian.
Experiment [5] has as its system SK-OV-3 ovarian.
Experiment [6] relates to IGROV1 ovarian.
For experiment [7], the system named is OVCAR-3 ovarian.
Experiment [8] relates to HS 578T breast.
Experiment [9] relates to NCI/ADR-RES ovarian.
Experiment [10] concerns T-47D breast.

With `O=C(O)c1cn(C2CC2)c2cc(N3CCN(C(=O)C[n+]4ccccc4)CC3)c(F)cc2c1=O`, the growth was 106% in [1]; 105% in experiment [2]; 104% in experiment [3]; 89.4% in [4]; 110% in experiment [5]; 109% in [6]. Moreover, the growth in experiment [7] is 107%; in experiment [8] it was 99.3%; in [9], 105%; in experiment [10], 94.2%.

As for `COc1ccc(-c2nsc3c2NC(=O)CC3c2ccsc2)cc1` (stereo not given), the growth in [1] is 21.5%; in experiment [2] it was 30.7%; in [3], 33%; in experiment [4], 31.1%; in experiment [5], -4.77% (active); in experiment [6], 15.7%. Also, the growth was -39.3% (active) in [7], 32.5% in [8], 22.2% in experiment [9] and 62.7% in experiment [10].

As to `COc1ccc(-c2nc(-c3ccccc3)c(-c3ccccc3)[nH]2)cc1OC1CCCCC1`, the growth in experiment [1] was 58.9%; in experiment [2] it was 86.7%; in experiment [3] it was 96.6%; in [4] it was 74.2%; in experiment [5], 98.9%; in [6], 102%. Also, the growth was 72.6% in [7], 91.2% in [8], 87.7% in experiment [9] and 82.6% in experiment [10].

Consider `Cc1cccc(NC(=O)c2sc3nc4c(cc3c2N)CCCC4)c1C`, for which the growth was 7.76% (active) in experiment [1]; 23% in experiment [2]; 44.1% in [3]; 65.3% in [4]; 32.5% in [5]; 40.7% in experiment [6]. Besides, the growth is -10.1% (active) in experiment [7], 25.1% in experiment [8], -15.8% (active) in experiment [9] and 36.3% in experiment [10].

`CCN(CC)CCNC(=O)C(Cl)=C1C(Cl)=C(Cl)C(Cl)=C1Cl`: the growth in experiment [1] was 30.6%; in experiment [2], 15.8%; in experiment [3], 120%; in [4], 41.9%; in experiment [5], 58.7%; in [6], 59.1%. Besides, the growth in experiment [7] was 40.1%; in experiment [8], 82.2%; in experiment [9], 44.7%; in experiment [10], 56.6%.

On to `O=c1c2cc(F)cc(Cl)c2sc2c(Cl)nc3ccccc3c12`, for which the growth in experiment [1] was 115%; in experiment [2], 102%; in [3] it was 95.5%; in experiment [4] it was 98.7%; in experiment [5], 95%; in experiment [6], 74.8%. The growth is 108% in experiment [7], 88.4% in experiment [8], 98.3% in [9] and 91.8% in experiment [10].

In the case of `COC(=O)C1=Nc2ccc(F)cc2/C1=C/c1sc(=S)[nH]c1O`, the growth is -9.01% (active) in experiment [1]; 13.3% in experiment [2]; 43.6% in experiment [3]; 58.2% in experiment [4]; 28.5% in [5]; 14.4% in experiment [6]. The growth in [7] was -1.67% (active); in experiment [8], 23.1%; in [9], 7.28% (active); in experiment [10], 61.2%.

Turning to `CN1CCN(Cc2ccc(C(=O)Nc3cncc(C#Cc4cnc(N)c5ccccc45)c3)cc2C(F)(F)F)CC1`, the growth in [1] is -41.4% (active); in [2], -17.8% (active); in experiment [3], -44% (active); in experiment [4] it was -44.5% (active); in experiment [5], 35.2%; in [6], -47.4% (active). Also, the growth is -74.1% (active) in experiment [7], -35.4% (active) in [8], -25.4% (active) in experiment [9] and -10.5% (active) in experiment [10].

As for `COc1nccc2cc3c(=O)n4c(cc5ccccc54)c(=O)n3c12`, the growth in [1] is 95.7%; in experiment [2] it was 111%; in experiment [3] it was 107%; in experiment [4], 97.3%; in experiment [5], 102%; in [6] it was 66.9%. Also, the growth was 103% in experiment [7], 106% in [8], 100% in experiment [9] and 68.4% in experiment [10].

Turning to `CCOC(=O)C1=C(C)c2ccc(OC)c(OC)c2C1`, the growth in experiment [1] was 85.3%; in experiment [2], 95.7%; in experiment [3] it was 102%; in experiment [4], 84.7%; in experiment [5] it was 103%; in experiment [6] it was 104%. The growth in experiment [7] is 117%; in experiment [8], 120%; in experiment [9], 101%; in [10], 78%.

Take `CC1=C(CC(=O)c2cccc([N+](=O)[O-])c2)C(=O)c2ccccc2C1=O`: the growth in experiment [1] is -7.18% (active); in experiment [2], 9.43% (active); in experiment [3] it was 37.5%; in experiment [4], -89.2% (active); in [5], 30.5%; in experiment [6], -61.1% (active). The growth in experiment [7] is -94% (active); in experiment [8], -20.6% (active); in experiment [9] it was 30.9%; in [10], -10.2% (active).

For `COc1ccc(-c2cn[nH]c2-c2ccc(OC)c(O)c2)cc1`, the growth is 77.5% in [1]; 88.4% in [2]; 99.1% in [3]; 90.2% in experiment [4]; 86.8% in [5]; 77.2% in [6]. Also, the growth is 81.1% in [7], 75.9% in experiment [8], 49.2% in experiment [9] and 73.6% in experiment [10].

Consider `CCOc1ccc(Nc2ccnc3cc(Cl)ccc23)cc1`, for which the growth in [1] was -14.1% (active); in experiment [2], -1.07% (active); in [3], 36%; in experiment [4], 16.5%; in experiment [5], 2.15% (active); in experiment [6], 14.9%. Further, the growth is 11.7% in [7], 29.3% in experiment [8], 3.34% (active) in experiment [9] and 1.44% (active) in experiment [10].
